Inconclusive results are not listed. Values without a mark were called inactive. The call rests on the fitted dose curve; in most records, active means well fitted cell-killing curve with a large enough effect in the repeat runs; inconclusive means weak or mixed curves, or effect the other way; inactive means no such curve, though single readings can be large or run the other way.
On the % scale 0 is the no-effect control and ±100 the full control effect.

This assay can be described thus: qHTS assay to identify small molecule antagonists of the glucocorticoid receptor (GR) signaling pathway - cell viability counter screen (AID 720693). Further: nearly all actives have a fitted effect of over 55% in size. As to conditions: GR-bla HeLa viability, CellTiter-Glo luminescence, 18 h, with 5 nM dexamethasone present; series mostly up to 58.5 µM; viability change, negative = cytotoxic: at the top concentration.
On to `O=C(O)[C@H](CC(=O)N1C[C@H]2CCCC[C@H]2C1)Cc1ccccc1`, for which the “viability change, negative = cytotoxic” value was 5.7%. For the compound `CC(C)(CO)[C@@H](O)C(=O)NCCCC(=O)O`, the “viability change, negative = cytotoxic” value is -5.22%. Regarding `C=C1CC2C3CCC4=CC(=O)C=C[C@]4(C)[C@@]3(F)[C@@H](O)C[C@]2(C)[C@@]1(O)C(=O)COC(C)=O` (some centres undefined), the “viability change, negative = cytotoxic” value was -6.82%.

Consider `CCOC(=O)c1cc(-c2ccccc2)nc2ccc(C)cc12`, for which the “viability change, negative = cytotoxic” value is 4.12%. In the case of `C[C@@H]1C[C@H]2C3C[C@H](F)C4=CC(=O)C=CC4(C)[C@@]3(F)[C@@H](O)CC2(C)[C@@]1(O)C(=O)COC(=O)C(C)(C)C` (some centres undefined) it was -3.5%; in that of `O=C(O)c1cc(N=Nc2ccc(O)c(C(=O)O)c2)ccc1O`, 2.12%. With `COC(=O)[C@H]1[C@H]2C[C@@H]3c4[nH]c5cc(OC)ccc5c4CCN3C[C@H]2C[C@@H](OC(=O)/C=C/c2cc(OC)c(OC)c(OC)c2)[C@@H]1OC`, the “viability change, negative = cytotoxic” value was 20.9% [at 27 µM]. Take `NC(=O)OC[C@@H]1[C@H](NC(=O)/C(=N\OCC(=O)O)c2csc(N)n2)C(=O)N1S(=O)(=O)O`: the “viability change, negative = cytotoxic” value is -1.53%. Take `C[N+](C)(CCCCCC[N+](C)(C)C1c2ccccc2-c2ccccc21)C1c2ccccc2-c2ccccc21`: the “viability change, negative = cytotoxic” value is 1.67%. Consider `O=C(O)c1c(Cl)c(Cl)c(Cl)c(Cl)c1-c1c2cc(I)c(=O)c(I)c-2oc2c(I)c(O)c(I)cc12`, for which the “viability change, negative = cytotoxic” value is -6.26%. On to `O=C(Nc1ccc(O)cc1)c1ccccc1O`, for which the “viability change, negative = cytotoxic” value is -6.41%. For the compound `O=C(CCCCCCCCCCCCC1CCCC1)Nc1ccc(S(=O)(=O)c2ccc(NC(=O)CCCCCCCCCCCCC3CCCC3)cc2)cc1`, the “viability change, negative = cytotoxic” value is 6.28%. For the compound `c1ccc2cc(C3=NCCN3)ccc2c1`, the “viability change, negative = cytotoxic” value is 10.5%. The value for `CC(C)c1nc(N(C)S(C)(=O)=O)nc(-c2ccc(F)cc2)c1/C=C/C(O)CC(O)CC(=O)O` (centres undefined) was -16.6%.

Values taken from PubChem BioAssay (Tox21).
